Source: PubChem
KDM5B inh: inhibitors of human KDM5B histone demethylase. Q9UGL1. KDM5B demethylase, FDH-coupled NADH fluorescence (FDH is formaldehyde dehydrogenase). Potency, µM (titrated, usually from 57.7 µM), most hits filed as inhibitors. 220,000 compounds, 2.6% hits. AID 1347165; active means well fitted inhibition curve with a large enough effect; inconclusive means small, poorly fitted or top-dose-only effect; inactive means no such curve, though single readings can be large or run the other way; further: nearly all actives have a fitted effect of over 70% in size
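qHTS format, multiple compound concentrations. Buffer 50 mM HEPES pH 7.5/0.01% Tween-20; 200 nM KDM5BΔAP final; 10 min compound preincubation; substrate-mix levels 12.5 µM peptide, 25 µM α-KG, 0.25 mM NAD⁺; 30 min RT; ΔRFU.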
IP6K1 inh: IP6K1 kinase inhibition; Q92551; IP6K1 kinase, ADP-Glo luminescence, 2 h; active compounds read low; activity change, % (series mostly up to about 58 µM); 140,000 compounds, 0.81% hits; AID 1645851; in the data active means activity change below about -25%
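ADP-Glo luminescence measures ADP made by human IP6K1 during a 2 h RT reaction with ATP/IP6 (mix at 1.3 mM/130 uM); top library doses 57.5 and 19.1 uM final.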
Of the large screens only hits and unclear results are named; the others gave an inactive call. Compounds with a hit are over-represented: about 2.7% of the library has one in this group of screens.

Cn1c(C(=O)NCCc2cnc[nH]2)nc2nc(-c3ccccc3)c(Cl)cc21	KDM5B inh 35.5µM
O=C(/C=C/c1cccc2ccccc12)NC1CCCC1	none (no result: IP6K1 inh)
COc1ccc(-c2ccnc3nc(C(C)C)nn23)cc1OC	KDM5B inh 28.2µM
Cc1nc2c(OCC(=O)c3ccccc3)cccn2c(=O)c1-c1cc(C)n(-c2ccccc2)n1	KDM5B inh inconclusive
NC1(C(=O)NCc2nc(-c3cccc(F)c3)c(-c3ccccn3)[nH]2)CCC1	KDM5B inh inconclusive
O=C(NCc1nnc2ccc(-c3ccc(F)cc3)nn12)c1cccc(OC(F)(F)F)c1	KDM5B inh inconclusive
Cc1ncnc(N2CCN(C(=O)C3CCN(C(=O)C4CC4)CC3)CC2)c1C	none
O=S(=O)(N[C@H]1CO[C@H]2[C@@H]1OC[C@@H]2Nc1nccc(-c2cccs2)n1)c1cccs1	KDM5B inh 22.4µM
Cc1ccc2c(n1)N(C)[C@H](CO)CCN(Cc1ccccc1Cl)C2	KDM5B inh inconclusive
COCc1nnc(NC(=O)CCn2ccc3ccc(F)cc32)s1	none (no result: IP6K1 inh)
O=S1(=O)Cc2c(nc3ccccc3c2-c2ccccc2)-c2ccccc21	none (no result: IP6K1 inh)
CN(C)c1cccc(C(=O)Nc2ncc(-c3cnn(C)c3)c3c2OCC3)c1	none
Cc1cc(/C=C/C(=O)c2cccc(Br)c2)cc(C)c1O	none (no result: IP6K1 inh)
CCN(CC)c1cc(CCC(=O)NCCN2CCCCCC2)ccn1	KDM5B inh 28µM
Cc1cc(-c2cccc(OCCn3ccnc3)c2)ccn1	KDM5B inh inconclusive
CCn1c(C2CCCN(Cc3c(C(=O)O)[nH]c4ccc(C)cc34)C2)n[nH]c1=O (stereo unspecified)	KDM5B inh 28.2µM
Cc1cccc(C(=O)Nc2ccc(NC(=S)NC(=O)c3cccc(Cl)c3)cc2)c1	none (no result: IP6K1 inh)
O=C1CCN(Cc2ccncc2)CCCC(C(=O)N2CCN(c3ccccn3)CC2)CCN1 (stereo unspecified)	KDM5B inh inconclusive
Cc1noc(C)c1-c1cc2cc(CN(C)C)oc2c(Nc2ccn(C)n2)n1	none
Cc1ccc2c(C(=O)O)cc(NC(=O)C3CCC3)cc2n1	KDM5B inh 22.4µM
Cc1ccc(CNC(=O)CN2CCN(c3nccs3)CC2)cc1F	none (no result: IP6K1 inh)
Cc1c(-c2ccc(F)cc2)[nH]c2ccc(CNC(=O)CCN3CCCO3)cc12	KDM5B inh 32µM
CC(CC1OCC(CN2CCCCC2)O1)CC(C)(C)C (stereo unspecified)	none (no result: IP6K1 inh)
COCCn1cnc2ccc(-c3ccc4c(ccn4C)c3)nc2c1=O	KDM5B inh inconclusive
COc1ccc(-c2nccn3cc(C(=O)NCCc4ccccn4)nc23)cc1	KDM5B inh 25µM
COc1ccc(CC(=O)NC(C)C(=O)N2CCN(c3ccccn3)CC2)cc1 (stereo unspecified)	KDM5B inh 32µM
COc1ccccc1NC(=O)CCc1c[nH]c2ccccc12	none (no result: IP6K1 inh)
COCCN1Cc2ccc(Nc3cccnc3)nc2C(C)(C(=O)Nc2ccccc2C)C1 (stereo unspecified)	KDM5B inh inconclusive
CCc1ccc(CNC(=O)c2cc3cn(C4CCCC4)cc3s2)cc1	KDM5B inh inconclusive
COc1ccc(Cl)cc1C(=O)Nc1ccc2nc(Nc3cccc(Cl)c3)cc(C)c2c1	KDM5B inh inconclusive
CC(C)C(C)NC(=O)c1ccc(Cl)cc1 (stereo unspecified)	none (no result: IP6K1 inh)
O=C(Nc1cccc(Cl)c1)c1ccc2c(Cl)c3c(nc2c1)CCCC3	none (no result: IP6K1 inh)
O=C(c1ccc2nc(-c3ccccc3)cn2c1)N1C[C@@H]2CCC[C@H]1C2	KDM5B inh 22.4µM
Cc1ccccc1-c1noc(-c2ccc(NC(C)c3cnn(C)c3)nc2)n1 (stereo unspecified)	KDM5B inh 28.2µM
CCN1CCN(C(=O)c2cn(Cc3ccccc3)nc2-c2ccc(C)c(C)c2)CC1	none (no result: IP6K1 inh)
CC(C)NC(=O)C[C@@H]1c2nc(NC(=O)C3CCCCC3)sc2C[C@@H]2[C@](C)(CO)[C@H](O)CC[C@]21C	none
O=C(CSc1ccc2c(c1)OCCCO2)c1ccc2c(c1)CCO2	none (no result: IP6K1 inh)
COCCCNc1nc2c(S(=O)(=O)c3ccc(C)cc3)nnn2c2ccccc12	KDM5B inh 79.4µM
CSCCNC(=O)c1nc2sccn2c1Br	none
CCOc1ccc(CC(=O)N2CCN(c3cc(-c4ccc(OC)cc4)[nH]n3)CC2)cc1	KDM5B inh inconclusive
CCCOc1ccc(C2=NC(c3ccncc3)=Nc3ccc(C)cc3N2)cc1	none
CCc1nc2c(c(-c3ccc(OC)cc3)n1)CCN(Cc1ccc(C#N)cc1)CC2	KDM5B inh inconclusive
C#CCNC(=O)c1nc(C(C)(C)C)c2cnccn12	KDM5B inh 50µM
O=C(O)/C=C/c1cc(Br)c(OCc2ccccc2Cl)c(Br)c1	none (no result: IP6K1 inh)
C[S+](=O)([O-])N1CCC(Cn2ccc3c(N4CCOCC4)nc(-c4cccc5[nH]ncc45)cc32)CC1	KDM5B inh 13µM
Cc1noc(C)c1-c1cc2cc(CO)oc2c(-c2ccccc2)n1	KDM5B inh inconclusive
O=C(CC1CCCCC1)NC(Cc1ccccc1)C(=O)N1CCN(c2ccccn2)CC1 (stereo unspecified)	KDM5B inh 22µM
CCCCn1c(=O)c(C(=O)NCCc2ccccc2)nc2cccnc21	none (no result: KDM5B inh)
O=C(NC1CCN(c2nc3ncccc3o2)CC1)c1ccccc1	KDM5B inh 35µM
COc1ccc2cc(CN3CCCC(C#N)C3)c(-c3cccs3)nc2c1 (stereo unspecified)	KDM5B inh 31.6µM
COCCOCC1(CNC(=O)c2cc(C)nn2C)C[C@@H](O)[C@@H](O)C1 (stereo partly specified)	KDM5B inh inconclusive
COc1cccc(Nc2ncc(-c3cccc(N(C)C)c3)c3c2OCC3)c1	KDM5B inh 22.4µM
Cc1ccccc1-n1nc(-c2c(C)nc3c(OCC(=O)OC(C)(C)C)cccn3c2=O)cc1C	KDM5B inh 20µM
O=C1N(Cc2ccc(Cl)cc2)CCCN1c1ccc(C(=O)N2CCc3ccccc32)cc1	none (no result: IP6K1 inh)
COCc1nc2nccc(-c3ccsc3)n2n1	KDM5B inh 28.2µM
O=C(CSc1nc2ccccc2o1)NC(=O)NC1CCCC1	none (no result: IP6K1 inh)
COc1ccc(-n2cc(CN3CCCC(O)C3)c(-c3cccc(F)c3)n2)cc1 (stereo unspecified)	KDM5B inh 22.4µM
CC(C)Oc1ccccc1CN1CCC2(CC1)CN(c1ncccn1)CC2CO (stereo unspecified)	KDM5B inh inconclusive
Cc1ccc(-c2cccc(CN3CCCC3C(=O)NCC(C)C)c2)cc1Cl (stereo unspecified)	none (no result: KDM5B inh)
COc1cccc(-c2cccc(C(=O)N3CCCC3C(=O)NCc3ccc4c(c3)OCO4)c2)c1 (stereo unspecified)	none (no result: KDM5B inh)
O=C(N[C@H](Cc1ccccc1)C1CC(O)C1)c1cnn(Cc2ccccc2)c1 (stereo partly specified)	none
CN(C)c1cccc(-c2cnc(Nc3cncnc3)c3c2CCO3)c1	none
COCCCNC(=O)c1cn2ccnc(-c3ccc(OC)cc3)c2n1	KDM5B inh 25µM
COc1ccc(NC(=O)CSC2=Nc3ccccc3C3=NC(C)C(=O)N23)cc1Cl (stereo unspecified)	none (no result: IP6K1 inh)
COC(=O)c1ccccc1S(=O)(=O)N1CCC(C(=O)NCc2ccccn2)CC1	none (no result: IP6K1 inh)
Cc1ccc(-c2ccc3nnc(CNC(=O)c4cccc(N(C)C)c4)n3n2)cc1	none
Cc1ccc(-c2csc3ncnc(Sc4nnc(C)s4)c23)cc1	none (no result: IP6K1 inh)
COc1ccc(C2(C(=O)NC3CCCN(c4ncccn4)C3)CC2)cc1 (stereo unspecified)	KDM5B inh 22.4µM
C#CCNC(=O)C1=NOC2CN(C(=O)NC(C)C)CC12 (stereo unspecified)	none
O=C(N[C@H]1CO[C@H]2[C@@H]1OC[C@@H]2Nc1nccc(-c2cccc(F)c2)n1)c1cccs1	KDM5B inh 35µM
Cc1c(-c2ccc(F)cc2)[nH]c2ccc(CNCc3cnn(C)c3)cc12	KDM5B inh 32µM
Cc1ccc2c(CSc3nnc(NCC(C)C)s3)cc(=O)oc2c1	none (no result: IP6K1 inh)
Cc1cc(C)cc(C(=O)NC(Cc2ccccc2)C(=O)N2CCN(c3ccccn3)CC2)c1 (stereo unspecified)	KDM5B inh 25µM
Cc1noc(-c2nc(-c3cccc(C(F)(F)F)c3)no2)n1	none
O=C1COCCN1C1CCN(Cc2cccc3ccccc23)CC1	none
